# The full list was thinned out, with hits kept by preference.
# Tb PYK inh – inhibitors of Trypanosoma brucei pyruvate kinase. Q57TT1. TbPYK enzyme, Kinase-Glo Plus ATP luminescence, 45 min. Potency, µM (top dose mostly 76.8 µM), for the others: top-dose activity, negative = inhibition, actives largely listed as inhibitors. 410,000 tested, 0.12% active. AID 624173; note: potency is the fitted concentration of half-maximal effect; % is set by controls: 0 for no effect and ±100 for the full control effect; nearly all actives have a fitted effect of over 50% in size
#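 Enzyme and substrate buffer are dispensed first and compound is pin-transferred. ADP at 130 uM final then starts the reaction, which runs 45 min at room temperature. Detection reagent is added for 10 min before luminescence is imaged.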
# Cycloheximide cs – counter-screen for Shiga toxin inhibitors: cycloheximide protein synthesis inhibition; cell reporter, cycloheximide protein synthesis inhibition counterscreen; max response, %; 300,000 tested, 12% active; in the data active = max response mostly above about 13%, no sharp cut-off; inactive = mostly below about 14%; note: read at 38.3 µM for the half of the compounds with a filed dose; 0% is about no effect
# Sm TGR inh – S. mansoni TGR enzyme inhibition; Q962Y6; purified TGR, DTNB reduction, TNB absorbance 405 nm; Potency, µM (titrated, usually from 114 µM), for inactives: top-dose activity change, negative = inhibition, usual class: inhibitors; 360,000 tested, 3% active; note: potency is the fitted concentration of half-maximal effect; % is set by controls: 0 for no effect and ±100 for the full control effect; nearly all actives have a fitted effect of over 60% in size
#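 Kinetic colorimetric format: TGR-catalysed, NADPH-driven DTNB reduction monitored via TNB absorbance. Enzyme dispensed at 20 nM; compound exposure 15 min at room temperature before reaction start.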
# Giardia FBPA inh – blocks Giardia fructose-bisphosphate aldolase activity; A8B2U2; purified Giardia FBPA; Potency, µM (doses to about 59.6 µM), inactives show at the highest dose activity, negative = inhibition, most hits filed as inhibitors; 290,000 tested, 0.71% active; AID 2451; note: potency is the fitted concentration of half-maximal effect; % is set by controls: 0 for no effect and ±100 for the full control effect; nearly all actives have a fitted effect of over 55% in size
# Target sequence (A8B2U2 whole entry, looked up): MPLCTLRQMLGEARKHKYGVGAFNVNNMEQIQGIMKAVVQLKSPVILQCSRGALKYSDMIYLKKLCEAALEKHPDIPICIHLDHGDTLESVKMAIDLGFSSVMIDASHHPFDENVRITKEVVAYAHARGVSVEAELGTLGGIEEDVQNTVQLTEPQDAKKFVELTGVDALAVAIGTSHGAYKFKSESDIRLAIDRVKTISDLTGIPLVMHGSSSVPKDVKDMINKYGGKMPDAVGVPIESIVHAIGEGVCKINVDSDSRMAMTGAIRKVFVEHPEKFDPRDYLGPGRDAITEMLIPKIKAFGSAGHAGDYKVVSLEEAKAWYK
#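 Giardia FBPA (40 nM reagent) was preincubated 10 min at RT with compound (up to 57.5 uM final), then substrate plus GAPDH/TPI/NAD/arsenate coupling system with diaphorase/resazurin was added; resorufin fluorescence (525/598 nm) was read after 20 min.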
# LmPK inh – blocks Leishmania mexicana pyruvate kinase activity | Q27686 | purified LmPK, Kinase-Glo ATP luminescence, 1 h | Potency, µM (doses to about 57.5 µM), without a hit: top-dose activity change, negative = inhibition, hits mostly inhibitors | 290,000 tested, 0.37% active | AID 1721; note: potency is the fitted concentration of half-maximal effect; % is set by controls: 0 for no effect and ±100 for the full control effect
#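 0.1 nM LmPK, 0.5 mM PEP, 0.1 mM ADP; 50 mM imidazole pH 7.2, 7 mM MgCl2, 50 mM KCl; 1 h RT. Kinase-Glo luminescence readout, normalized to no-enzyme (full inhibition) and uninhibited wells.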
# Shiga inhibitor – Shiga toxin inhibition; Vero cells, Shiga toxin protein synthesis inhibition reporter; inhibition, % at 38.7 µM; 290,000 tested, 9.2% active; AID 2315; in the data active = inhibition mostly above about 28%, no sharp cut-off; inactive = mostly below about 43%; note: 0% is about no effect
# Numbers without * were called inactive; ? = inconclusive; nt = no result given; + = active, no number; [ ] = dose if it differs, or a comment. Unless noted, calls come from the whole dose curve; as a rule, active = well fitted curve in the direction sought with a large enough effect; inconclusive = small, poorly fitted or top-dose-only effect, or another doubt; inactive = no such curve, though single readings can be large; an effect the other way counts as inactive or inconclusive.
SMILES,Tb PYK inh,Cycloheximide cs,Sm TGR inh,Giardia FBPA inh,LmPK inh,Shiga inhibitor
O=C(O)c1cccc(NC2=C(Cl)C(=O)c3ccccc3C2=O)c1,-3%,13,1.6µM*,?,-19%,25
C/C(=N\Nc1nc(-c2ccccc2O)nc2ccccc12)c1ccccc1,-6%,2,-2%,-5%,-1%,23
Cc1cccc(NC(=O)CCCNC(=O)c2ccc(Cl)cc2)n1,-7%,-3,-14%,nt,-12%,-6
CC(=O)OCC1OC(C#Cc2ccc(C)cc2C)C=CC1OC(C)=O (stereo not drawn),nt,nt,nt,0%[12.9 µM],nt,nt
CCOC(=O)/C(=N/Nc1ccc(OC)cc1)N1CCCc2ccccc21,0%,21,-26%,16µM*,1%,41*
COc1ccc(OCc2nnc(SCC(=O)NC3CCCCC3)o2)cc1,8%,10,4%,2%,2%,30*
O=C(Cc1cccs1)N=Nc1c(O)[nH]c2ccccc12,0%,56*,-5%,-10%,0%,85*
Cc1ccc(CNC(=O)CCc2ccc(S(=O)(=O)NC3CCCCC3)cc2)cc1,-1%,-5,?,9%,1%,20
COc1ccccc1/C=N/Nc1nncc2ccccc12,-8%,46*,2%,-10%,-6%,+
O=C(Cc1ccc2cccnc2c1)c1ccc(O)cc1O,2%,29*,-1%[11.4 µM],14%,5%,34*
CCCc1[nH]c(=O)c(C#N)c2c1CCCC2,-11%,-2,6%,2%,-4%,-14
Cc1cc(C)c(-c2nc3ccccc3s2)[nH]1,-27%,32*,1%,-25%,-6%,96*
CCCC(=O)Nc1ccc2nn(-c3ccc(CC)cc3)nc2c1,-2%,nt,-1%,nt,nt,nt
Cc1ccc(CCCNC(=O)C2CCC(=O)N(Cc3cccc(F)c3)C2)cc1 (stereo not drawn),-10%,14*,4%,-1%,0%,-2
O=C(NC1CCCCC1)c1cc(-c2cccc(Cl)c2)on1,-2%,27*,3%,4%,-4%,39*
C/C(=N\NC(=O)c1ccc(Cl)c(Cl)c1)c1ccc(Br)s1,3%,-1,4%,3%,0%,-2
COc1ccccc1CNC(=O)CSc1ccccc1,-6%,19*,2%,-8%,1%,50*
C=CCSc1nc(N)c2c(C)c(C)sc2n1,4%,11*,0%,-4%,8%,29
Cc1cccc(C)c1NC(=O)c1oc2c(c1C)-c1nn(Cc3ccccc3)cc1CC2,-1%,nt,6%,nt,nt,nt
COc1cc(/C=C2\C(=O)NC(=O)N(c3ccccc3)C2=O)c([N+](=O)[O-])cc1OC,?,-1,1.6µM*,?,0%,-9
COc1ccc(Oc2ncc3nc(-c4cccs4)c(=O)n(CCC#N)c3n2)cc1,nt,nt,nt,-18%,nt,nt
COc1ccc(/C=C/C(=O)Oc2cc(C)[nH]c(=O)c2[N+](=O)[O-])cc1OC,7%,59*,-12%,-3%,0%,164*
Cc1ccc2nc(-c3cccc(NC(=O)c4cccc5c(Cl)cccc45)c3)oc2c1,-3%,nt,8%,nt,nt,nt
Nc1nonc1-c1noc(CCCN2C(=O)c3ccccc3C2=O)n1,2%,112*,-15%,6%,0%,98*
CCCSc1nsc(NC(=O)CC)n1,-14%,38*,12%,0%,?,72*
SMILES,Tb PYK inh,Cycloheximide cs,Sm TGR inh,Giardia FBPA inh,LmPK inh,Shiga inhibitor
S=C(Nc1cccc2ccccc12)Nc1cccc2ccccc12,-13%,nt,nt,nt,nt,nt
COc1ccc(/C=C2\SC(=O)N(CCn3cnnn3)C2=O)cc1,3%,37*,2%,1%,3%,83*
Cc1cc(C(=O)OCC(=O)N2CCc3ccccc32)c(C)o1,4%,25*,8%,3%,0%,37
S=C(Nc1ccc2nc(-c3ccccn3)c(-c3ccccn3)nc2c1)N1CCCCC1,9%,-3,-1%,1%,3%,-3
O=C(Cc1cccs1)Nc1ccc(NC(=O)c2ccco2)cc1,-4%,24*,-11%,-4%,-1%,60*
COc1ccccc1CN1CCN(C2CCN(C(=O)NC(C)C)CC2)C(=O)C1=O,-1%,nt,-15%,nt,nt,nt
COc1cccc(N(CC(=O)N2CCC(C)CC2)S(=O)(=O)c2ccc(C)cc2)c1,1%,nt,-5%,nt,nt,nt
Cc1ccc(C2=C/C(=C/c3cccnc3)C(=O)O2)c(C)c1,-9%,11*,-17%,?,1%,8
O=C(/C=C/c1ccccc1)Nc1ccc(C(=O)N2CCCCC2)cc1,-1%,14,3%,-3%,1%,44*
C=CCOC(=O)C(C(C)=O)C(NC(=O)OC)c1cccs1 (stereo not drawn),nt,nt,nt,-2%[12.9 µM],nt,nt
CCCCNC(=O)COCc1cc(-c2ccc3c(c2)OCO3)on1,-2%,12,-12%,2%,0%,47*
CC(=O)n1cc(N(C(=O)CCl)c2ccccc2)c2ccccc21,-1%,0,0.5µM*,-7%,0%,-20
Cc1cc(Br)c(NC(=O)CN2CCCC2)c(Br)c1,-7%,16*,-5%,-15%,1%,64*
COc1ccccc1C(=O)Nc1sc2c(c1C#N)CCC2,-7%,12*,0%,-8%,-1%,nt
CCOC(=O)c1ccc(OCCN2C[C@H](O)[C@@H](O)[C@H](O)[C@H]2CO)cc1,4%,nt,nt,nt,nt,nt
O=C(NC1CCCCC1)c1noc2c1CCCCC2,1%,39*,-5%,-4%,-14%,72*
Cc1ccc2c(c1)c1c(c(=O)n(-c3cccc(Cl)c3)c(=O)n1CC(=O)N1CCCC1)n2C,-3%,nt,7%,nt,nt,nt
Cc1cccc(-n2ccnc2SCC(=O)Nc2ccc3c(c2)OCCO3)c1,-9%,27*,-28%,1%,1%,-2
CN(C)c1cccc2c(S(=O)(=O)NC(=O)[C@H]3O[C@@H](n4cnc5c(N)ncnc54)[C@H](O)[C@@H]3O)cccc12,2%,nt,nt,nt,nt,nt
COc1ccccc1CN1CC(C(=O)N2CCC(C(=O)c3ccccc3)CC2)CCC1=O (stereo not drawn),2%,36*,1%,nt,8%,58*
Cc1ccc(OCc2nc(-c3cccs3)no2)c([N+](=O)[O-])c1,1%,45*,2%,-5%,4%,100*
CC(=NNC(=O)c1cc(C)oc1C)c1ccc(Br)s1,0%,nt,nt,nt,nt,nt

# Source: PubChem BioAssay (National Center for Advancing Translational Sciences (NCATS))
